Screens (PubChem BioAssay)
Rows were chosen to be rich in hits. Some 22% of all compounds tested hit in one or more screens of this group.
cytoskel mod = modifiers of F-actin cytoskeleton organization, primary screen, imaging, HUVEC, phalloidin staining, high-content imaging | HUVEC TNFa F-actin phalloidin imaging | inhibition, % at 2 µM | 0.18% of 91,000 active;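 active = inhibition above the batch mean plus 3 SD and confirmed as a hit by visual image inspection, cut at about 30% in these data, passing the limit was not always enough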
CYP2C19 activ = human CYP2C19 activators, primary screen, biochemical, luminescence; Cytochrome P450 2C19 (Homo sapiens), P33261; activation factor at 5 µM; 96,000 tested, under 10 active; AID 1025, 2008; recombinant CYP2C19, luciferin-H EGE luminescence; hits give high values; 0 = fully inhibited enzyme, 1 = untreated enzyme;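 active = activation factor of at least 2 at 5 µM in the primary screen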;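 also: 0 = wells with 2.5 mM tranylcypromine and 1 = vehicle-only wells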
CYP2C9 act = human CYP2C9 activators, primary screen, biochemical, luminescence; Cytochrome P450 2C9 (Homo sapiens), P11712; recombinant CYP2C9, luciferin-H conversion; hits give high values; factor 1 = untreated enzyme, 0 = blocked; activation factor at 5 µM; 1.4% of 96,000 active;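 active = activation factor of 2 or more for CYP2C9 at a 5 µM dose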;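 also: 0 = sulfaphenazole-blocked wells and 1 = vehicle-only wells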
Target sequence (P11712 whole entry, looked up): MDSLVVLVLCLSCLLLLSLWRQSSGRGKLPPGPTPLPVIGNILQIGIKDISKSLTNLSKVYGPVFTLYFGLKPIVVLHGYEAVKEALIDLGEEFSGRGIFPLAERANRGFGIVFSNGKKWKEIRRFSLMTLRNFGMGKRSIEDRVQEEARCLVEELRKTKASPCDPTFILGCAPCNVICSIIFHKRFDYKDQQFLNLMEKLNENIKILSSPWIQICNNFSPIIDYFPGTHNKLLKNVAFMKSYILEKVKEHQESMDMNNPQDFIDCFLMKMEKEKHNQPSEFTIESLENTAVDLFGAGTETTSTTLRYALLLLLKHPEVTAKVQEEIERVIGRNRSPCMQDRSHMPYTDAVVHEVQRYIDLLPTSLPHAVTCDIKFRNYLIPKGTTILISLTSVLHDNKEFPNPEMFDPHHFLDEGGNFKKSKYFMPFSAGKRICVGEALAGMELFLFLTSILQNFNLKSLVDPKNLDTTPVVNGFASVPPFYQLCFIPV
CYP2C9 inhib = blockers of cytochrome P450 2C9 activity – biochemical, luminescence, ADME assay, primary screen | AID 777, 2007 | P11712 | CYP2C9 Supersomes, luciferin-H conversion | inhibition, % at 5 µM | 20% of 96,000 active;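 active = blocking of liver enzyme CYP2C9 beyond about 50% at 5 µM, limit read from the data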
E-sel TNF inh = E-selectin induction blockers in HUVEC – imaging, immunofluorescence, high content, primary screen; 0.71% of 120,000 active; HUVEC TNFa-induced E-selectin immunofluorescence; inhibition, % at 2 µM;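 active = inhibition above the batch mean plus 3 SD, and confirmed as a hit on visual image review, cut at about 43% in these data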;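 also: 0% = TNF-stimulated DMSO wells and 100% = unstimulated control wells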
CYP2C19 inh = blockers of cytochrome P450 2C19 activity – biochemical, luminescence, ADME assay, primary screen | P33261 | CYP2C19 Supersomes, luciferin-H EGE luminescence, 30 min | inhibition, % at 5 µM | 21% of 96,000 active | AID 778, 2007;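 active = CYP2C19 inhibition above a set limit at 5 µM in the primary screen, cut at about 50% in these data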;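 also: plate controls were negative control wells for no effect and 2.5 mM tranylcypromine positive control for full effect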
Starred values were filed as active, the others as inactive; · = no result given.

SMILES	cytoskel mod	CYP2C19 activ	CYP2C9 act	CYP2C9 inhib	E-sel TNF inh	CYP2C19 inh
CCc1nnc(SCc2ccc(CSc3nnc(CC)n3N)cc2)n1N	4	1.2	1.2	-18	-11	-15
COc1cc(NC(=O)COC(=O)c2nc3nc(C)cc(C)n3n2)cc(OC)c1	-28	1	0.9	10	·	-3
O=S(=O)(Cc1ccccc1)c1cnc2ccccc2n1	-6	0.1	2.5*	-149	-1	89*
C/C(=N\Nc1cc(Cl)nc(C)n1)c1ccc(C)cc1	-8	·	·	·	-4	·
CC(C)Nc1nc(Oc2cccc(Cl)c2Cl)cc(C(F)(F)F)n1	-24	0.3	0.7	30	-3	71*
COc1cccc(C2=Nn3c(nnc3-c3ccccc3O)SC2)c1	-46	0.6	0.3	69*	4	43
Oc1ccc(C(=S)N2CCCCC2)cc1Cl	-10	0.2	2*	-102	1	85*
Cc1cc(Br)c(NC(=O)COC(=O)CSc2nnc(-c3ccc(Cl)cc3)o2)c(Br)c1	·	·	·	·	2	·
Cc1ccc2[nH]c(=O)c3cc(C(=O)N4CCN(C(=O)c5ccco5)CC4)sc3c2c1	-3	1	0.9	10	4	-3
O=C(CCCOc1ccccc1)N1CCN(S(=O)(=O)c2cccs2)CC1	-7	0.9	0.9	10	0	13
O=C(NCCO)c1ccc(-c2nnc(N3CCOCC3)c3ccccc23)cc1	-55	0.9	1.1	-14	·	8
CCOc1ccc2nc(NCCCNS(=O)(=O)c3ccc(C)cc3)c(C#N)cc2c1	4	·	·	·	-1	·
CCOC(=O)c1sc2ncn(C(CC)C(=O)OC)c(=O)c2c1C (stereo not drawn)	48	0.3	0	96*	-6	70*
O=C(COCC(=O)Nc1cccc(C(F)(F)F)c1)Nc1cccc(C(F)(F)F)c1	17	0.2	0.8	17	·	84*
O=C1COc2ccc(C(=O)CSc3nnnn3-c3ccccc3)cc2N1	10	0.7	0.9	14	-25	28
O=C(COC(=O)c1ccccc1)c1ccc(Br)cc1	7	0.4	0.9	13	-55	56*
CC(C)(C)N(Cc1ccccc1)C(=O)CSc1nc2ccccc2c(=O)[nH]1	-7	0.3	0.2	82*	17	66*
CN(c1ccc(Cl)cc1)c1cc(=O)n(C)c2ccccc12	-20	0	0	97*	12	100*
CCC(=O)c1cn(CC(=O)NCc2cccnc2)c2ccccc12	2	0.1	0.1	91*	3	86*
Cc1ccc(C(C(=O)NC(C)(C)C)N(C(=O)c2csnn2)C2CC2)cc1 (stereo not drawn)	0	·	·	·	12	·
Nc1c(C(=O)NCc2ccccc2)c2nc3ccccc3nc2n1CCCN1CCOCC1	·	·	·	·	-13	·
COC(=O)c1ccc(NC(=O)CCNS(=O)(=O)c2cccc3nonc23)cc1	·	0.3	0.7	26	-31	72*
COc1ccc(Br)cc1S(=O)(=O)n1ccnc1C	-19	0	2.4*	-142	-17	99*
O=C(COc1ccc2ccccc2c1Br)N1CCN(c2ccccn2)CC1	6	0.2	0.9	9	1	84*
COCCNC(=O)CN(C(=O)CCC(=O)Nc1cc(C)on1)c1cccc(C)c1C	-9	0.4	0.6	41	-8	57*
SMILES	cytoskel mod	CYP2C19 activ	CYP2C9 act	CYP2C9 inhib	E-sel TNF inh	CYP2C19 inh
CCOc1ccc(CCNc2ccc3nnc(-c4ccccc4)n3n2)cc1OCC	·	·	·	·	-11	·
O=C(CSc1ncnc2nc[nH]c12)Nc1ccccc1C(F)(F)F	14	1.1	1	0	76*	-9
CN(C)C(=O)C(=O)c1cccn1-c1ccccc1C#N	-8	1	1	-1	-13	-2
CCc1c(O)nc(SCC(=O)Nc2ccccc2OC)[nH]c1=O	17	0.7	0.6	38	·	28
Cc1cc(C)cc(N(CC(=O)N2CCc3ccccc32)S(=O)(=O)c2c(C)noc2C)c1	-2	1	0.9	12	0	5
FC(F)(F)c1cccc(N2CCN(CC3CC=CCC3)CC2)c1 (stereo not drawn)	-10	0.2	1.1	-12	5	80*
Cc1nc2ccccc2c(=O)n1NC(=O)c1ccccc1[N+](=O)[O-]	·	·	·	·	-8	·
CCOC(=O)c1[nH]c(C)c(C(=O)NC)c1C	-2	0.9	1	2	·	12
CCOC(=O)c1nc(Nc2ccccc2)c2ccccc2n1	3	0.9	0.7	34	·	12
CC(=O)OC1COC(n2ccc3cc([N+](=O)[O-])ccc32)C(OC(C)=O)C1OC(C)=O (stereo not drawn)	19	·	·	·	-14	·
Cc1c(Cl)cccc1-n1c(SCC(=O)N(C)Cc2ccccc2)nnc1-c1ccncc1	-7	0.1	0.2	83*	16	90*
O=C(O)COc1ccc(NC(=O)c2ccco2)cc1	-12	0.9	2.6*	-161	12	8
CC(=O)N1CCN(c2ccc(Oc3ncnc4sccc34)cc2)CC1	0	1.1	1.1	-8	·	-13
CCCC(OC(=O)CC1Sc2ccccc2NC1=O)C(=O)NCc1ccco1 (stereo not drawn)	3	0.7	0.7	33	15	28
COC(=O)c1[nH]c2ccc(C)cc2c1NC(=O)C(C)N1CCN(C2CCCCC2)CC1 (stereo not drawn)	17	0.9	0.9	8	·	6
CCOCCCNC(=O)C(C)NS(=O)(=O)c1ccc(C)cc1 (stereo not drawn)	-4	1	1	-4	2	2
CC1CCN(C(=O)Cn2c(=O)n(Cc3ccc4c(c3)OCO4)c(=O)c3ccccc32)CC1	-23	0.8	0.5	54*	-7	22
COc1ccc(NC(C)C(=O)Nc2ccc(C(C)(C)C)cc2)cc1Cl (stereo not drawn)	-3	0.1	0.1	90*	6	94*
O=c1c(Cc2ccc(Cl)cc2)c(O)ccn1Cc1cccc(Cl)c1	12	1	0.8	22	5	0
O=c1[nH]c2ccc(S(=O)(=O)NCc3ccccc3)cc2[nH]1	·	·	·	·	-40	·
CC(C)Cn1c(-c2ccccc2F)n[nH]c1=S	-12	0.2	0.5	46	-10	81*
COc1ccc(OC)c(C(=O)CSc2nnc(Cc3cccs3)n2C)c1	·	0.1	0.6	36	-6	89*
O=C(CSc1nc(-c2ccccc2)c(-c2ccccc2)o1)Nc1nnc(-c2ccccc2)s1	-39	0.7	0.6	38	-42	34
